Measured values from PubChem BioAssay (NCATS).
Inconclusive results are not listed. A call without a number means that no potency is given here. Activity calls are given as the source filed them. Calls come from the whole dose curve; as a rule, active = well fitted inhibition curve with a large enough effect; inconclusive = small, poorly fitted or top-dose-only effect; inactive = flat fitted curve, though single readings scatter.

Test system: CRL-7250
Assay: qHTS assay to identify novel small-molecules to repurpose for Merkel cell carcinoma treatment (AID 1296009); note: nearly all actives have a fitted effect of over 60% in size
Details: MCC and control cell lines, CellTiter-Glo viability, 72 h; series mostly up to 92 µM
Method in brief: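 Cells were incubated with compound for 72 hr at 37 degree celsius before CellTiter-Glo addition. Luminescence was normalized with no-cell wells as full cytotoxicity and DMSO as baseline.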

SMILES | outcome | Potency
CC(=O)N[C@H]1[C@H](O[C@H]2CC[C@@]3(C)C(CC[C@]4(C)C3CC=C3C5CC(C)(C)CC[C@]5(C(=O)O)[C@H](O[C@@H]5O[C@H](CO)[C@@H](O)[C@H](O)[C@H]5O)C[C@]34C)C2(C)C)O[C@H](CO[C@@H]2OC[C@H](O)[C@H](O)[C@H]2O[C@@H]2OC[C@@H](O)[C@H](O)[C@H]2O)[C@@H](O)[C@@H]1O (stereo partly drawn) | inactive [at 9.27 µM] | –
CC(O)CCC1C(CO[C@@H]2O[C@H](CO)[C@@H](O)[C@H](O)[C@H]2O)CC(O)CC1(C)C (stereo partly drawn) | – | inactive
CC1(C)C2CC=C(COC3OC(COC4OCC(O)(CO)C4O)C(O)C(O)C3O)C1C2 (stereo not drawn) | – | inactive
COc1ccc(-c2ccc(-c3cn(C(=O)N4CCCCC4c4ccccc4)nn3)cc2)cc1 (stereo not drawn) | – | inactive
CC(C)CC(=O)OC[C@H]1O[C@@](COC(=O)CC(C)C)(O[C@H]2O[C@H](CO)[C@@H](O)[C@H](O)[C@H]2OC(=O)CC(C)C)[C@@H](OC(=O)CC(C)C)[C@@H]1O | – | inactive
CC1CCC2(C(=O)O)CCC3(C)C(=CCC4C5(C)CCC(OC(=O)/C=C/c6ccccc6)C(C)(C)C5CCC43C)C2C1C (stereo not drawn) | – | inactive
O=C(O[C@H]1[C@@H]2C=CO[C@@H](O[C@@H]3O[C@H](CO)[C@@H](O)[C@H](O)[C@H]3O)[C@@H]2[C@@]2(CO)O[C@@H]12)c1ccc(O)c(O)c1 | – | inactive
C/C=C/[C@@H]1C=C[C@@H]2C[C@H](C)CC[C@H]2[C@]1(C)/C(O)=C1/C(=O)[C@@H](CO)N(C)C1=O | – | inactive
CCOC(=O)CCNc1cc(N2CCc3ccccc3CC2)nc(-c2cccnc2)n1 | – | inactive
CC(=O)OC1C(O)C2C(C)C3=CC(=O)OC3(O)CC2C2(C)CCCC(C)(CO)C12 (stereo not drawn) | – | inactive
CCCCCCc1cccc(NC(=O)[C@H](N)CCP(=O)(O)O)c1 | inactive [at 9.27 µM] | –
On1ncc(C2CCNCC2)c1-c1cccc(-c2ccccc2)c1 | – | inactive
CC1=C2C[C@H]3O[C@@]3(C)CCC3O[C@@]3(C)C[C@@]2(O)OC1=O (stereo partly drawn) | – | inactive
CC(O)C(C)n1ncn(-c2ccc(N3CCN(c4ccc(OCC5COC(Cn6cncn6)(c6ccc(Cl)cc6Cl)O5)cc4)CC3)cc2)c1=O (stereo not drawn) | – | inactive
C=C1CC[C@H]2[C@@](C)(CCC(O)[C@@]2(C)CO)[C@@H]1C/C=C(/C(=O)O)C(O)CO (stereo partly drawn) | – | inactive
C=C1C(O)CCC2(C)CC3(OC)OC(=O)C(C)=C3CC12 (stereo not drawn) | – | inactive
Cc1nc2ccc(CN(C)c3ccc(C(=O)NC(CCC(=O)O)C(=O)O)s3)cc2c(=O)[nH]1 (stereo not drawn) | – | inactive
CC(=O)O[C@]1(C(C)=O)CC[C@H]2[C@@H]3CCC4=CC(=O)CCC4=C3[C@@H](c3ccc(N(C)C)cc3)C[C@@]21C | – | inactive
CO[C@@]12CC3[C@@H]([C@@H](O)[C@@H](OC(C)=O)C4[C@](C)(COC(C)=O)CCC[C@]34C)[C@@H](C)C1=CC(=O)O2 (stereo partly drawn) | – | inactive
CC(C)CC(=O)NCCn1cc(C(=O)O)c(=O)cc1C(O)c1ccccc1 (stereo not drawn) | – | inactive
CC(C)/C=C1/NC(=O)C(C(C)C)n2c1nc1c(O)cccc1c2=O (stereo not drawn) | – | inactive
CC#C[C@@H](CC(=O)O)c1ccc(OCc2ccc(CN3CCC4(C=Cc5ccccc54)CC3)s2)cc1 | – | inactive
CCN(CCN(C)C)C(=O)CNCc1cc(C(N)=O)ccn1 | – | inactive
C[C@@H]1CC[C@H]2C(C)(C)[C@H](O)[C@H](O)C[C@]2(C)[C@@]12Cc1c(O)cc3c(c1O2)CNC3=O | – | inactive
OC[C@H]1O[C@@H](Oc2ccc(O)c3cccc(O)c23)[C@H](O)[C@@H](O)[C@@H]1O | – | inactive
CC1(C)NC2N(C1=O)c1ccccc1C2(O)CC(C(=O)O)n1cnc2ccccc2c1=O (stereo not drawn) | – | inactive
C=C1C(=O)OC2C1C(O)CC1(C)C(O)CCC(C=O)C21 (stereo not drawn) | – | inactive
CN(C)c1ccc(C2O[C@@H](c3ccccc3)C[C@H](c3ccccc3)O2)cc1 (stereo partly drawn) | – | inactive
